Screening data as filed in PubChem.
In the library only some 1.7% were active in any assay of this set; here they are far more common.
HDAC3 inhib = inhibitors of human histone deacetylase 3; AID 2718; recombinant HDAC3, fluorogenic peptide/trypsin coupled, fluorescence; 320,000 tested, 0.15% active; inhibition, % at 8.3 µM; O15379; in the data active = inhibition above about 26%, passing the limit was not always enough
Target sequence (O15379 whole entry, looked up): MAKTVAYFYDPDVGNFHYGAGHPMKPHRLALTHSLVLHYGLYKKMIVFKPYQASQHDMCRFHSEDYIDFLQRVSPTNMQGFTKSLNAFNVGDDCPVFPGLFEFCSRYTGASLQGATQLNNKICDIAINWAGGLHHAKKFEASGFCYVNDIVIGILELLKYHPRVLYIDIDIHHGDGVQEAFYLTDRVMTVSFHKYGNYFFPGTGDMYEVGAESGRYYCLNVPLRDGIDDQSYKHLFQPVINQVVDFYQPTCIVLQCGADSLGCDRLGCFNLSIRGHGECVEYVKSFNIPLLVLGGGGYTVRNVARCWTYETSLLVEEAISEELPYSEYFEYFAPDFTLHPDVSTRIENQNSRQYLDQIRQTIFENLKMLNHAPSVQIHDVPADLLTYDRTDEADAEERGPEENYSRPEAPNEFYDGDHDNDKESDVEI
CTSL1 counter = counter-screen for PFM18AAP inhibitors: inhibitors of F. hepatica cathepsin L1; recombinant F. hepatica cathepsin L1, Z-Leu-Arg-MCA fluorescence; inhibition, % at 5.96 µM; 300,000 tested, 0.49% active;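 active = inhibition above the mean of all tested compounds plus 3 SD, set per screening campaign, cut at about 17% in these data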;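 also: 0% = plate median of test compound wells and 100% = 1 µM Z-Phe-Ala-diazomethylketone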
HTR2A ag = activates the mouse 5-HT2A serotonin receptor. CHO-K1 mHTR2A beta-arrestin complementation, luminescence; percent of 30 µM serotonin response. 360,000 tested, 0.66% active. P35363. activation, % at 7.6 µM;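 active = activation above a run cutoff, the mean activation of all tested compounds plus 3 SD, cut at about 14% in these data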;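 also: 0% = plate median of compound wells and 100% = 30 µM serotonin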
LANA-H2A inh = blocks KSHV LANA binding to histone H2A/H2B | inhibition, % (concentration not given with the values) | Q9QR71 | cell-free LANA-H2A/H2B peptide, fluorescence polarization | 320,000 tested, 0.6% active; in the data active = inhibition mostly above about 10%, no sharp cut-off; inactive = mostly below about 6.7%
* marks the source's active call; other numbers are inactive results.

What do the screens show for `O=C(O)c1ccccc1NS(=O)(=O)c1cccc(C(F)(F)F)c1`?
HDAC3 inhib: 0; CTSL1 counter: 2; HTR2A ag: 3; LANA-H2A inh: -2

How did C=CC[C@@H](CC(=O)N(CCO)Cc1ccccc1)C(=O)N[C@@H](COC(=O)[C@@H](CC=C)Cc1ccc(F)cc1)Cc1c[nH]c2ccccc12 do in these assays?
HDAC3 inhib: 39*; HTR2A ag: 6; LANA-H2A inh: -3

What do the screens show for `COCCN(CCOC)S(=O)(=O)c1ccc(C(=O)Nc2nc(C)c(C(C)=O)s2)cc1`?
HDAC3 inhib: -3; CTSL1 counter: 20*; HTR2A ag: -1; LANA-H2A inh: -2

What do the screens show for `CN(CC(=O)Nc1cccc(F)c1)C(=O)c1cn(-c2ccccc2)nc1-c1ccc(Cl)cc1`?
HDAC3 inhib: 11; HTR2A ag: -1; LANA-H2A inh: 156*

How did O=C(NCc1ccccn1)C1CC(c2ccccc2Cl)=NO1 (configuration not stated) do in these assays?
HDAC3 inhib: -4; CTSL1 counter: -3; HTR2A ag: 15*; LANA-H2A inh: -1

Results for O=C(CCl)NN=C(c1ccccc1)c1ccccc1 ?
HDAC3 inhib: 2; CTSL1 counter: 37*; HTR2A ag: 0; LANA-H2A inh: 5

What do the screens show for `O=C(Nc1ccccc1C(=O)Nc1ccc(Br)cn1)c1cccc([N+](=O)[O-])c1`?
HDAC3 inhib: 0; CTSL1 counter: -1; HTR2A ag: -4; LANA-H2A inh: 1

What do the screens show for `O=C(CCCC(=O)NN=Cc1ccc(Cl)cc1Cl)NN=Cc1ccc(Cl)cc1Cl`?
HTR2A ag: 4

What do the screens show for `S=C(NCc1cccs1)Nc1cccc(Cl)c1`?
HDAC3 inhib: 7; CTSL1 counter: 3; HTR2A ag: -3; LANA-H2A inh: -2

Results for COc1ccc(C(=O)c2c(C(F)(F)F)oc3c2C(=O)c2ccccc2C3=O)cc1OC ?
HDAC3 inhib: -2; CTSL1 counter: 31*; HTR2A ag: -4; LANA-H2A inh: 4

What do the screens show for `COCCNC(=O)CN1C(=O)COc2ccc(Cl)cc21`?
HDAC3 inhib: 3; CTSL1 counter: 18*; HTR2A ag: 0; LANA-H2A inh: -4

How did COc1ccc(OC)c(S(=O)(=O)N2CCN(c3ccccc3)CC2)c1 do in these assays?
HDAC3 inhib: 0; CTSL1 counter: -7; HTR2A ag: 0; LANA-H2A inh: 6

How did COc1cccc(N(CC(=O)NCC2CCCO2)C(=O)CCC(=O)Nc2nccs2)c1 (configuration not stated) do in these assays?
HDAC3 inhib: 2; CTSL1 counter: 2; HTR2A ag: 4; LANA-H2A inh: 29*

How did O=C(COc1ccc(Br)cc1)N(Cc1nnc(-c2ccccc2Cl)o1)C1CC1 do in these assays?
HTR2A ag: -5

How did Cn1c2ccccc2c2c(C(=O)O)cn(C3CCCC3)c(=O)c21 do in these assays?
HDAC3 inhib: -1; CTSL1 counter: 18*; HTR2A ag: 14; LANA-H2A inh: 0

What do the screens show for `Cc1cccc(-n2c(=O)[nH]c3c(C(N)=O)nc(C(C)C)nc32)c1`?
HDAC3 inhib: -3; CTSL1 counter: 17*; HTR2A ag: -9; LANA-H2A inh: 4

How did COCCN=C1OC(=O)N2C(=O)C3=C4[C@@H](C[C@H]5C(=O)N(c6ccccc6)C(=O)[C@H]5[C@H]4[C@@]12Cc1ccccc1)[C@H]1C(=O)N(c2ccccc2)C(=O)[C@H]1[C@H]3C do in these assays?
HDAC3 inhib: 3; CTSL1 counter: 18*; HTR2A ag: 4; LANA-H2A inh: -3

How did NC(=S)N/N=C/c1cccc(Br)c1 do in these assays?
HDAC3 inhib: -2; CTSL1 counter: 12; HTR2A ag: -3; LANA-H2A inh: 2

Results for O=C(O)c1nn(CCOc2ccc(Br)cc2)c(=O)c2ccccc12 ?
HDAC3 inhib: 5; CTSL1 counter: 2; HTR2A ag: -5; LANA-H2A inh: 13*

What do the screens show for `CCN1CCN(C(=O)/C=C/c2ccc(C(C)C)cc2)CC1`?
HDAC3 inhib: 2; CTSL1 counter: 17*; HTR2A ag: -8; LANA-H2A inh: 4

Results for Cc1ccc2c(CN3CCCCC3)cc(=O)oc2c1 ?
HDAC3 inhib: 3; CTSL1 counter: -2; HTR2A ag: -4; LANA-H2A inh: -3

Results for C=CC[C@@H](CC(=O)N(CCO)Cc1ccccc1)C(=O)N[C@H](COC(=O)[C@@H](CC=C)CC(=O)OC(C)(C)C)Cc1c[nH]c2ccccc12 ?
HDAC3 inhib: 50*; HTR2A ag: 8; LANA-H2A inh: -5

What do the screens show for `COc1ccc(C(=O)n2nc(-c3ccco3)nc2N)cc1`?
HDAC3 inhib: 84*; CTSL1 counter: -3; HTR2A ag: -1; LANA-H2A inh: 9

What do the screens show for `COC(=O)c1cc(C)nc2c1C(=O)C(=O)C=C2N1CCOCC1`?
HDAC3 inhib: 2; CTSL1 counter: 110*; HTR2A ag: 5; LANA-H2A inh: -4

How did O=C(CN1CCN(C(=O)CCC(=O)N2CCC(c3ccccc3)=N2)CC1)Nc1ccc(F)cc1 do in these assays?
HTR2A ag: -5

How did CCOC(=O)CNC(=O)CSc1nnc(-c2cccc(C)c2)n1-c1ccc(OC)cc1 do in these assays?
HDAC3 inhib: -7; CTSL1 counter: 1; HTR2A ag: 0; LANA-H2A inh: -1

Results for O=C1CN(C(=O)c2ccc(Br)o2)C(c2ccccc2)c2cc(Br)ccc2N1 (configuration not stated) ?
HDAC3 inhib: 7; CTSL1 counter: 0; HTR2A ag: 6; LANA-H2A inh: 1

Results for CCOC(=O)C(=CNc1ccc(N2CCOCC2)cc1)C(=O)OCC ?
HDAC3 inhib: 9; CTSL1 counter: -1; HTR2A ag: 1; LANA-H2A inh: -3

How did CC(Oc1ccc2c3c(c(=O)oc2c1)CCCC3)C(=O)NCCN1CCOCC1 (configuration not stated) do in these assays?
HDAC3 inhib: -15; CTSL1 counter: 1; HTR2A ag: -5; LANA-H2A inh: 11*

How did O=c1ccc2c(-c3ccccc3)c3ccc(O)cc3oc-2c1 do in these assays?
HDAC3 inhib: 0; CTSL1 counter: -6; HTR2A ag: -1; LANA-H2A inh: 61*

Results for O=C(Nc1ccc2c(c1)OCCO2)C(c1ccnc2ccccc12)N1CCN(C/C=C/c2ccccc2)CC1 (configuration not stated) ?
HTR2A ag: -2

How did O=C(NCc1cccc(Cl)c1)c1ccc2c(c1)SC1=NS(=O)(=O)CCN12 do in these assays?
HDAC3 inhib: 4; CTSL1 counter: -3; HTR2A ag: 6; LANA-H2A inh: 16*

How did CCn1c2ccccc2c2cc(NC(=O)C(C)OC(=O)c3ccc(NC(=O)CC#N)cc3)ccc21 (configuration not stated) do in these assays?
HDAC3 inhib: 0; HTR2A ag: -2; LANA-H2A inh: -9

What do the screens show for `O=C(COc1ccc(F)cc1Br)N1CCN(S(=O)(=O)/C=C/c2ccccc2)CC1`?
HDAC3 inhib: 4; CTSL1 counter: 0; HTR2A ag: -7; LANA-H2A inh: 87*

What do the screens show for `Cc1ccnc(Nc2ccc(CCO)cc2)n1`?
HTR2A ag: 1

How did COc1ccc(CN(C)CC(=O)Nc2ccccc2C(=O)NC2CC2)cc1OC do in these assays?
HTR2A ag: 2

Results for CC(C)C(=O)Nc1nnc(CCN2CCOCC2)s1 ?
HDAC3 inhib: -3; CTSL1 counter: 1; HTR2A ag: -1; LANA-H2A inh: 18*
